“And” between values parts separate entries of the source, which are not always exact repeats. Identical values can stand only once. Out of some 420,000 compounds screened, about 50,000 (12%) were called active. Where a call stands in place of a potency, no number is given. Inconclusive results (about 26%) are left out. The call rests on the fitted dose curve; in most records, active means well fitted inhibition curve with a large enough effect; inconclusive means small, poorly fitted or top-dose-only effect; inactive means flat fitted curve, though single readings scatter. The full list was thinned out, with actives kept by preference. A structure can be active in one record and inactive in another.
Potency means the concentration at half of the fitted maximal effect.

This assay in a line: qHTS for Inhibitors of human tyrosyl-DNA phosphodiesterase 1 (TDP1): qHTS in cells in presence of CPT. Further: nearly all actives have a fitted effect of over 55% in size. Conditions: chicken DT40 Tdp1-/-;hTDP1 cells + 20 nM CPT, ATP luminescence, 48 h; series mostly up to 46.2 µM. A digest of the protocol: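 Chicken DT40 Tdp1-/- cells stably complemented with human TDP1 were seeded at 400 cells/well in medium containing 20 nM camptothecin, exposed to pin-transferred compounds, and grown at 37 °C for at least 48 hr. Viability was read as ATP luminescence.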
Take `COc1ccc(C(=O)OCC(=O)NCC2CCCCC2)cc1S(=O)(=O)N1CCCc2ccccc21`: the Potency entry is “inactive”.
Turning to `COc1ccc(C(=O)NCCSc2ccccc2C)cc1`, the Potency entry is “inactive”.
For the compound `O=C(Nc1ccc(Cl)cc1)C1c2cccc[n+]2CC(=O)N1Cc1ccc2c(c1)OCO2` (stereo not given), the Potency is 1.3 µM (active).
As to `OCC(O)CN(c1ccccc1)c1ccccc1` (stereo not given), the Potency entry is “inactive”.
As for `CC(C)N(Cc1nnc(-c2ccc(Cl)cc2)o1)C(=O)C1=COCCO1`, the Potency was 9.2 µM (active).
The same measure, in the same setting: to `CN(C)Cc1c(C(=O)N/N=C/c2ccccc2OCc2ccc(F)cc2)nnn1-c1nonc1N` belongs “inactive”.
As to `CCOc1ccc(-c2nc(C)sc2CC(=O)O)cc1`, the Potency result was “inactive”.
On to `COc1cnc(-c2ccccn2)nc1Oc1ccc(C(C)(C)C)cc1`, for which the Potency is 3.66 µM (active).
Turning to `O=C(NCCN1CCOCC1)C1CCN(S(=O)(=O)c2ccccc2)CC1`, the Potency result is “inactive”.
Take `CCc1c(C)nc(SCC(=O)NC2CCCC2)[nH]c1=O`: the Potency result was “inactive”.
Turning to `CCOC(=O)c1ccc(-n2c(CCC(=O)O)ccc2-c2ccccc2)cc1`, the Potency result was “inactive”.
For `Cc1ccc(OC(=O)c2ccccc2C(=O)OCC(F)(F)C(F)F)cc1`, the Potency result is “inactive”.
Turning to `CC1(c2ccc3ccccc3c2)NC(=O)NC1=O` (stereo not given), the Potency entry is “inactive”.
On to `C/C=C(\C)C(=O)O[C@H]1CC(C)=C2C(=O)C=C(C)C2[C@@H]2OC(=O)[C@@](C)(OC(=O)C=C(C)C)C21` (stereo not given in full), for which the activity change, negative = growth inhibition was -19.3% [at 9.04 µM] (inactive).
For `COc1ccc(CCNC(=O)COC(=O)c2ncc(Cl)c(Cl)c2Cl)cc1OC`, the Potency entry was “inactive”.
As for `O=C(NC1CCCCC1)c1ccc2c(=O)n(CC3CCCO3)c(=O)[nH]c2c1` (stereo not given), the Potency entry was “inactive”.
On to `NC(=O)C1CCN(C(=O)c2cc(S(=O)(=O)N3CCN(c4ccccc4)CC3)ccc2Cl)CC1`, for which the Potency is 10.3 µM (active).
`COCCN1C2=C(COC(C)(C)C2)C(=S)NC1c1ccccc1` (stereo not given): the Potency entry was “inactive”.
With `O=C(NCc1ccc2c(c1)OCO2)c1cc(F)c(F)cc1Cl`, the Potency result is “inactive”.
Regarding `C=CC[C@@H](CC(=O)NCCO)C(=O)N[C@H](C)COC(=O)[C@@H](CC=C)CC(=O)OC(C)(C)C`, the Potency entry was “inactive”.
`Cc1cccc(-n2c(=O)c3c(c4cc(C)ccc4n3C)n(CC(=O)Nc3ccccc3Cl)c2=O)c1`: the Potency entry was “inactive”.
For the compound `Cc1ccc(Cl)cc1NC(=O)CSc1nccn1C`, the Potency entry is “inactive”.
On the same count and under the same terms, to `CCCNC(=O)c1c(N)n(-c2ccc(S(N)(=O)=O)cc2)c2nc3ccccc3nc12` belongs “inactive”.
On to `CCOC(=O)[C@]12CCCC=C1N(Cc1ccc(Cl)cc1Cl)C(=O)[C@H](CC(=O)N1CCCCC1)C2`, for which the Potency is 20.6 µM (active).
Take `Cc1ccc(Cn2c(C)c3cnn(CC(=O)NCc4ccccc4)c(=O)c3c2C)cc1`: the Potency is 2.91 µM (active).
For `COc1ccc(/C=C(\NC(=O)c2ccc(OCC(C)C)cc2)C(=O)OCc2ccco2)cc1`, the Potency was 20.6 µM (active).
As for `CC1COc2ccccc2N1C(=O)c1cccnc1Cl` (stereo not given), the Potency entry was “inactive”.
For `COc1ccc(C(=O)NCCCN2CCOCC2)cc1Br`, the Potency entry is “inactive”.
In the case of `CCn1nnnc1SCC(=O)Nc1ccc(N(C)C)cc1`, the Potency entry was “inactive”.
On the same count and under the same terms, to `CN(C)CCCNC(=S)NCc1ccc(Cl)cc1` belongs “inactive”; to `COc1cc2c(cc1OC)CN(C(=O)c1ccc(S(=O)(=O)N3CCCCCC3)cc1)CC2`, 20.6 µM (active).
On the same count and under the same terms, to `CC(C)c1ccc(S(=O)(=O)N2CCC3(CC2)OCCO3)cc1` belongs “inactive”; to `COc1cccc(N(C(=O)CNC(=O)c2ccco2)C(C(=O)NC2CCCCC2)c2cccnc2)c1` (stereo not given), “inactive”.
The same measure, in the same setting: with `O=C(O)c1cccc(NC(=O)c2cc(-c3cccc(Cl)c3)nc3ccccc23)c1` the entry was “inactive”.
On to `COc1cc(N=Cc2c(O)c3ccccc3oc2=O)c(OC)cc1Cl`, for which the Potency entry was “inactive”.
On the same count and under the same terms, to `CCNC(=O)C1(C)CCCN(C(=O)c2ccc3ccccc3n2)C1` (stereo not given) belongs “inactive”; to `CCOC(=O)C1(Cc2cccc(OC)c2)CCCN(S(=O)(=O)c2cccnc2)C1` (stereo not given), “inactive”; to `CC(=O)c1cccc(NC(=O)COc2ccc(S(=O)(=O)N3CCOCC3)cc2)c1`, “inactive”.
On the same count and under the same terms, to `CNC[C@H](CC1CCCCC1)NC[C@H](NCCC1CCCC1)[C@H](C)O` belongs 16.4 µM (active); to `Cc1ccc(CN2CCN(c3ccccc3Cl)CC2)o1`, “inactive”; to `CC(=O)c1ccc(OCCN2CCOCC2)cc1`, “inactive”.
As to `O=C(CC12CC3CC(CC(C3)C1)C2)NCc1ccco1`, the Potency entry is “inactive”.
`Cc1ccc(O)c(/C=N/NC(=O)COc2ccc3c(C)cc(=O)oc3c2)c1`: the Potency is 20.6 µM (active).
In the case of `O=C(CSc1nnc(Cn2cnc3ccccc32)o1)c1ccccc1`, the Potency is 11.6 µM (active).
On the same count and under the same terms, to `O=C(CSc1n[nH]c(-c2ccccc2)n1)N1CCCCC1` belongs “inactive”.
`O=C(COC(=O)c1ccccc1)c1ccc2c(c1)OCCO2`: the Potency result is “inactive”.
With `CCSc1nnc(SCC(=O)NNC(=O)c2ccccc2F)s1`, the Potency result is “inactive”.
Consider `Cn1c(SCC(=O)N2CCCCC2)nc2c(c1=O)SCC2`, for which the Potency entry is “inactive”.
In the case of `COc1ccccc1C(=O)NCCC(=O)NC1=NCCS1`, the Potency entry is “inactive”.
Turning to `CC(C)NC(=O)Nc1ccc2c(c1)C(=O)N([C@H](C)CO)C[C@H](C)[C@@H](CN(C)Cc1ccc(C(F)(F)F)cc1)OCCCC[C@@H](C)O2`, the Potency was 13 µM (active).
Turning to `CCOC(=O)CSc1ncc(-c2cccc(Cl)c2)cn1`, the Potency entry was “inactive”.
In the case of `COc1ccc(C)cc1-n1nnnc1SCc1nc2ccccc2c(=O)[nH]1`, the Potency is 13 µM (active).
Regarding `O=C(O)c1ccccc1-c1ccccc1C(=O)NCc1cccnc1`, the Potency result is “inactive”.
Consider `CC1CCCCN1CCCNc1ccc(C(CC(N)=O)NC(=O)c2ccccc2)cc1[N+](=O)[O-]` (stereo not given), for which the Potency result is “inactive”.
Consider `COc1cccc(CNC(=O)CN2C(=O)CCc3cc(S(=O)(=O)N4CCOCC4)ccc32)c1`, for which the Potency entry was “inactive”.
Turning to `Cc1ccc(-c2nc3ccc(Br)cn3c2Cc2ccccc2C(F)(F)F)cc1`, the Potency was 16.4 µM (active).
With `O=C(/C=C/c1ccccc1)c1ccccc1O`, the Potency is 10.3 µM (active).
The same measure, in the same setting: to `Cc1nn(-c2ccccc2)c(C)c1NC(=O)COC(=O)c1cc(Cl)ccc1O` belongs “inactive”; to `Cn1c(SCC(=O)Nc2nccs2)nnc1-c1cccnc1`, “inactive”.
Take `C[C@H]1CN([C@@H](C)CO)C(=O)CCCn2nncc2CO[C@@H]1CN(C)S(=O)(=O)c1cccc(C#N)c1`: the Potency entry was “inactive”.
For `CCOc1ccc(CNC(=O)CCC(=O)N2CCSc3ccccc32)cc1`, the Potency result was “inactive”.
As for `CCC(C)NC(=O)c1cc(Cl)ccc1OC` (stereo not given), the Potency result is “inactive”.
Take `O=C(COC(=O)CCOc1ccccc1)Nc1cc(S(=O)(=O)N2CCCCC2)ccc1Cl`: the Potency result was “inactive”.
Turning to `Nc1nc2c(ncn2[C@@H]2O[C@H](CNS(=O)(=O)N3CCc4ccccc4C3)[C@@H](O)[C@H]2O)c(=O)[nH]1`, the Potency entry is “inactive”.
Take `O=C(CSc1nnc(SCc2ccc(Cl)cc2)s1)N/N=C/c1ccccc1Cl`: the Potency is 18.4 µM (active).
Same read-out and setting: with `COc1cccc(C(=O)NNS(=O)(=O)c2ccc(F)cc2)c1` the entry was “inactive”; with `COc1ccc(-n2c(CNC(=O)c3cc(C(F)(F)F)ccc3Cl)nnc2SC)cc1`, “inactive”; with `CCC(C(=O)Nc1c(C)cccc1C)n1c(-c2cc(C)cs2)nc2ccccc21` (stereo not given), “inactive”.
Regarding `O=C(NN1C(=O)C2C3C=CC(C3)C2C1=O)c1ccco1` (stereo not given), the Potency result was “inactive”.
Turning to `O=C(Nc1cccc(Cl)c1)C1CCCN(c2cnccn2)C1` (stereo not given), the Potency result was “inactive”.
As to `CCCOc1ccc(C(=O)CCC(=O)OC(C)C(=O)Nc2ccc(NC(C)=O)cc2)cc1` (stereo not given), the Potency entry is “inactive”.
With `Cc1ccc(CN2COc3cc(C)c4c(oc(=O)c5ccccc54)c3C2)cc1`, the Potency result was “inactive”.
For the compound `O=C(CN1C(=O)COc2ccc(Cl)cc21)Nc1ccc(N2CCOCC2)cc1`, the Potency result is “inactive”.
For `COC(=O)c1ccc2nc(-c3ccc(C)cc3)c(Cc3ccc(OC)cc3C)n2c1`, the Potency was 23.1 µM (active).
On the same count and under the same terms, with `OC(CN=c1sc2ccccc2n1CC(O)COc1ccccc1)COc1ccccc1` (stereo not given) the figure was 25.9 µM (active); with `Cc1cccc(NC(=O)Cn2c(=O)n(CCC(C)C)c(=O)c3cccnc32)c1`, “inactive”.
Consider `CCOCCn1c(C(C)C)nc2ccccc21`, for which the Potency entry is “inactive”.
Turning to `C=CCOc1ccc(/C=C/C(=O)OCC(=O)NC(C)c2ccc(F)cc2)cc1` (stereo not given), the Potency result is “inactive”.
For the compound `CCOC(=O)C1CCN(C(=O)Nc2ccc(C)c(Cl)c2)CC1`, the Potency entry is “inactive”.
Consider `CCC(=O)Nc1ccc(Nc2nc(Cl)nc(Nc3ccc(NC(=O)CC)cc3)n2)cc1`, for which the Potency result is “inactive”.
Consider `COc1cccc(N2CCN(c3ccc4nnc(CCC(=O)N5CCN(C)CC5)n4n3)CC2)c1`, for which the Potency result is “inactive”.
Still for that read-out and setting: with `Cc1ccc(-c2csc(C(C#N)=C(O)CN3CCN(C(=O)c4ccco4)CC3)n2)cc1` the entry was “inactive”.
Regarding `O=C(c1ccco1)N1CCN(C(=S)Nc2cc(F)cc(F)c2)CC1`, the Potency entry is “inactive”.
For the compound `Oc1ccc(CN2CCN(c3ncccn3)CC2)cc1`, the Potency entry is “inactive”.
Still for that read-out and setting: with `NC(=O)c1ccc(NC(=O)COC(=O)c2c3c(nc4ccccc24)/C(=C\c2ccc4c(c2)OCO4)CCC3)cc1` the figure was 11.6 µM (active); with `NS(=O)(=O)c1ccc(NC(=O)COC(=O)c2ccc(Cl)nc2)cc1`, “inactive”.
For the compound `O=C(NNc1cc(Cl)cc(Cl)c1)c1c(F)cccc1Cl`, the Potency result is “inactive”.
As to `Cc1csc(=O)n1CCC(=O)OCC(=O)Nc1ccc(N2CCOCC2)cc1`, the Potency entry is “inactive”.
For the compound `COc1cc(OC)c2c(c1)OC(=O)CC2c1cc(OC)c(OC)c(OC)c1` (stereo not given), the Potency entry is “inactive”.
As to `Cc1ccc(C(=O)COC(=O)c2cccc(N3C(=O)c4c(C)nc5ccccc5c4C3=O)c2)cc1C`, the Potency entry is “inactive”.
The same measure, in the same setting: with `Cc1cccc(-c2noc(CCC(=O)NC3CCCC3)n2)c1` the entry was “inactive”.
Consider `Cc1cc(C)c2c(Cn3ccnc3)cc(=O)oc2c1`, for which the Potency entry was “inactive”.
Consider `Cc1nc2scc(-c3cccs3)c2c(=O)n1N`, for which the Potency result was “inactive”.
On the same count and under the same terms, with `CC(Oc1ccccc1[N+](=O)[O-])C(=O)N/N=C/c1ccoc1` (stereo not given) the entry was “inactive”.
As for `C#CCOCCOCCOCCNc1nc(N2CCOCC2)nc(N2CCN(C(=O)[C@H](Cc3ccc(O)cc3)n3cc(CCO)nn3)CC2)n1`, the Potency result was “inactive”.
As to `CCCN1C(=O)C(Cc2nc3ccccc3c(=O)n2-c2ccccc2)c2cc(C)ccc21` (stereo not given), the Potency result was “inactive and 16.4 µM (active)”.
On to `CSc1ccc(Cl)c(C(=O)OCC(=O)N2CCNC2=O)c1`, for which the Potency entry was “inactive”.
Same read-out and setting: to `CC(NC(=O)C(C)(C)C)C(c1cccs1)N1CCN(Cc2ccccc2)CC1` (stereo not given) belongs 20.6 µM (active).
Still for that read-out and setting: to `Cc1ccc2nc(NC(=O)CSc3nc(=O)n(CCCN(C)C)c4c3CCC4)sc2c1` belongs 9.2 µM (active); to `Cc1cnc(C(=O)Oc2cccc(Cl)c2Cl)cn1`, “inactive”.
`Cc1ccc(NC(=O)COC(=O)CN2CCCCCC2=O)c(C)c1`: the Potency result is “inactive”.
Take `CC(Nc1nc(N2CCN(CCO)CC2)nc2ccccc12)c1ccccc1` (stereo not given): the Potency entry is “inactive”.
As to `COc1ccc(NC(=O)C(CC(C)C)NS(=O)(=O)c2ccc3c(c2)CCN3C(C)=O)cc1OC` (stereo not given), the Potency entry was “inactive”.
Consider `Cc1nc2sccn2c(=O)c1S(=O)(=O)NCCc1ccccc1`, for which the Potency entry is “inactive”.
Take `COc1ccc(N(C(=O)CNC(=O)c2ccco2)C(C(=O)NCC2CCCO2)c2ccccc2)cc1Cl` (stereo not given): the Potency entry is “inactive”.

The values are drawn from PubChem BioAssay AID686979 (National Center for Advancing Translational Sciences (NCATS), 2013).
